Compounds with a hit are over-represented: about 2.3% of the library has one in this group of screens.
Nrf2 ARE act – qHTS of Nrf2 Activators. AREc32 ARE-luciferase reporter (MCF7-derived line), luminescence, 24 h. Potency, µM (top dose mostly 46.1 µM), inactives show top-dose activation, actives largely listed as activators. 410,000 compounds, 0.31% hits. AID 624171, 2012; also: potency is read from the fitted curve at half-maximal effect; % of control where 0% means no effect; nearly all actives have a fitted effect of over 65% in size
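Luciferase luminescence (Steady-Glo, 30 min at room temperature) served as the read-out of ARE activation in AREc32 cells treated with compounds for 24 hr at 37 deg C.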
Nrf2 inh – Nrf2 qHTS screen for inhibitors; A549 ARE-Fluc reporter, luciferase luminescence, 18-24 h; Potency, µM (titrated, usually from 46 µM), inactives show at the top dose activity change, negative = inhibition, usual class: inhibitors; 360,000 compounds, 2.1% hits; AID 504444, 2011; also: potency is read from the fitted curve at half-maximal effect; % is scaled to controls: 0 for no effect and ±100 for the full control effect; nearly all actives have a fitted effect of over 60% in size
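Nrf2 activity is the BugLite luminescence, read 15 min after reagent at room temperature, following CellTiter-Fluor cytotoxicity readout (30 min, 37C). Compound titrations were applied for 18-24 h to 5000 A549 ARE_Fluc cells/well in 5% FBS OPTI-MEM.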
mIDH1 inhibitor – qHTS for Inhibitors of mutant isocitrate dehydrogenase 1 (IDH1): qHTS. Isocitrate dehydrogenase [NADP] cytoplasmic (Homo sapiens), O75874. Potency, µM (highest dose often 76.6 µM), for the others: at the highest dose activity change, negative = inhibition, usual class: inhibitors. 390,000 compounds, 0.093% hits. IDH1-R132H enzyme, NADPH consumption, diaphorase/resazurin fluorescence; also: potency is read from the fitted curve at half-maximal effect; % is scaled to controls: 0 for no effect and ±100 for the full control effect; nearly all actives have a fitted effect of over 65% in size
Target sequence (O75874 whole entry R132H, stated change not applied): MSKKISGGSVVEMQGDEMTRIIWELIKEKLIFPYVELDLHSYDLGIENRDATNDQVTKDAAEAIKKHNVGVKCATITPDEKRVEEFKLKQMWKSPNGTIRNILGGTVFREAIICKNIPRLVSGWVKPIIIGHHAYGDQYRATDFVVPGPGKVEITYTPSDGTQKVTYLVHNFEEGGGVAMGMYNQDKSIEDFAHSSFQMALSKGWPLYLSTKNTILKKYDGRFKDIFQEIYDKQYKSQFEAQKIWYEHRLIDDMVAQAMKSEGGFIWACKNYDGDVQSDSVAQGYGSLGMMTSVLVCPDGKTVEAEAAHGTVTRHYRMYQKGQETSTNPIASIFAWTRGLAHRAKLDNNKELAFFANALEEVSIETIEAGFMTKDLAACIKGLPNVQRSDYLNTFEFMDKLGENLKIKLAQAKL
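IDH1-R132H (0.5 ug/mL) preincubated 30 min with compound, then NADPH (0.016 mM) and alpha-KG (2 mM) added; 80 min at RT, pH 7.5. Remaining NADPH coupled via diaphorase/resazurin to fluorescence (540/590 nm); concentration-response curves normalized to no-enzyme control.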
Apoferritin bind – qHTS Assay for Identification of Novel General Anesthetics | Ferritin light chain (Equus caballus), P02791 | apoferritin/1-aminoanthracene competitive binding, fluorescence | Potency, µM (titrated, usually from 77.5 µM), inactives show at the top dose activity change, negative = displacement, usual class: inhibitors | 350,000 compounds, 0.074% hits | AID 485281, 2010; also: potency is read from the fitted curve at half-maximal effect; % is scaled to controls: 0 for no effect and ±100 for the full control effect; nearly all actives have a fitted effect of over 20% in size
Target sequence (P02791 2-175 limits assumed): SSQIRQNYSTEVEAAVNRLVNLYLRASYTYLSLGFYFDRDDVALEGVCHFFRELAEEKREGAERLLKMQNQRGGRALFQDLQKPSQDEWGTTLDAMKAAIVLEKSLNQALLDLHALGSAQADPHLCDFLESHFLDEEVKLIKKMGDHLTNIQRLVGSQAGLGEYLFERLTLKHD
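Steps: apoferritin (10 uM) was premixed with half-saturated 1-AMA in PBS, compounds were pin-transferred, plates stood 10 min at room temperature, fluorescence was read at 380/535 nm, and curves were fitted with a Hill equation.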
Giardia kill – Small Molecules that selectively kill Giardia lamblia: qHTS | Giardia lamblia trophozoite viability | activity change, % at 7.66 µM, hits read low | 340,000 compounds, 0.15% hits | AID 540267, 2011; in the data active = activity change below about -80%; inconclusive = between about -30% and that limit;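 also: parasites exposed to compound for two days anaerobically before the ATP read; % is scaled to controls: 0 for no effect and ±100 for the full control effect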
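Luminescence from cellular ATP indicates surviving trophozoites (100 cells/well) following 48 hrs anaerobic compound treatment at 37 deg C; signal develops 15-30 min at room temperature.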
A549 viability – Nrf2 qHTS screen for inhibitors: counterscreen for cytotoxicity. 390,000 compounds, 0.16% hits. Potency, µM (titrated, usually from 46 µM), for inactives: at the highest dose activity change, negative = cytotoxicity, hits mostly inhibitors. A549 ARE-Fluc cells, CellTiter-Fluor viability, 18-24 h; also: potency is read from the fitted curve at half-maximal effect; % is scaled to controls: 0 for no effect and ±100 for the full control effect
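A549 ARE_Fluc cells in 5% FBS OPTI-MEM were exposed to compounds in concentration-response for 18-24 h at 37 deg C. Viability was read by CellTiter-Fluor fluorescence (Ex 405/Em 525) after 30 min, before the luciferase read.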
The depositor's hits bear a star; ? = inconclusive; nt = no result shown; ! = not active in a repeat; [ ] = dose if it differs, or a comment. Unless noted, calls follow the shape of the dose curve; as a rule, active = well fitted curve in the direction sought with a large enough effect; inconclusive = small, poorly fitted or top-dose-only effect, or another doubt; inactive = no such curve, though single readings can be large; an effect the other way counts as inactive or inconclusive.

SMILES	Nrf2 ARE act	Nrf2 inh	mIDH1 inhibitor	Apoferritin bind	Giardia kill	A549 viability
CC(C)c1nc2sc3c(NCc4ccccc4)ncnc3c2c2c1COC(C)(C)C2	0%	-23%	2%	-10%	-1	-9%
COc1ccc(Cn2ccc3nc(C)c(C(=O)NCc4cccc(OC)c4)cc3c2=O)cc1	1%	30%	-17%	-17%	nt	0%
CSC1=C(C#N)C(c2ccccc2Cl)C2=C(N1)c1ccccc1C2=O (stereo unspecified)	2%	-18%	-21%	-24%	9	0%
CC1C(=O)Nc2ccc(S(=O)(=O)Nc3ccccc3Br)cc2NC1=O (stereo unspecified)	0%	16µM*!	-6%	-14%	14	2%
COc1ccc(C(=O)N(Cc2ccco2)Cc2cccs2)cc1	nt	-17%	nt	nt	15	-2%
CCN1/C(=C2/SC(=S)N(C)C2=O)C=Cc2cc(C)ccc21	0%	7%	-10%	nt	45	5%
CCOc1ccc(C(=O)c2cn(Cc3ccc(Cl)cc3)c3cc(OC)c(OC)cc3c2=O)cc1	0%	?	-14%	-2%	nt	15µM*
COc1ccc(N(/N=C2\Sc3ccccc3C2=O)C(C)=O)cc1	2%	11%	3%	-16%	-3	0%
CCCOc1ccccc1C(=O)N1CCC(c2nc3ccccc3s2)CC1	1%	?	0%	5%	nt	-3%
CCc1nc2c(OCc3ccc(OC(F)F)cc3)cccn2c1N(C)C(=O)c1ccco1	0%[9.22 µM]	nt	nt	nt	nt	nt
CC(=O)c1cccc(NC(=O)CC2SC(N3CCCCC3)=NC2=O)c1 (stereo unspecified)	0%	nt	0%	?	-11	1%
Cc1cc(Nc2ccc(Cl)cc2)nc(NCc2ccccc2)n1	2%[9.22 µM]	16µM*	-3%	?	13	?
CC(C)COc1ccc(C(=O)Nc2ccc(NC(=O)c3ccco3)c(Cl)c2)cc1	0%	16µM*	6%	-9%	-17	?
CC(C)(C)C1C/C(=C/c2ccccn2)C(=O)/C(=C/c2ccccn2)C1 (stereo unspecified)	?	5.8µM*	-4%	-18%	?	5.8µM*
COc1ccc(CCNC(=O)c2ccc3ccccc3n2)cc1OC	4%	23µM*	0%	-21%	10	-13%
COc1cc(NC(=O)CN2c3cccc4cccc(c34)S2(=O)=O)cc(OC)c1OC	3%	23µM*	-4%	-10%	-12	-12%
N#Cc1nc(N(c2ccccc2)c2ccccc2)nc(-n2cccc2)n1	nt	-5%	nt	nt	-21	6%
COc1ccc(NC(=O)N2CCCc3ccccc32)cc1	4%	26%	4%	-15%	-5	nt
CCS(=O)(=O)c1ncc(Cl)c(C(=O)N2CCN(c3cccc(Cl)c3)CC2)n1	-6%	23µM*	11%	-3%	nt	?
O=C(N/N=C/c1ccc(O)cc1O)c1ccncc1	-1%	12µM*	-10%	9%	-7	-17%
Cc1c(-c2nnc(SCC(=O)Nc3ccc(Br)cc3)o2)nnn1-c1ccc(F)cc1	0%	nt	-7%	5%	nt	7%
CS(=O)(=O)c1ccc(NC(=O)C2CCCN(C(=O)c3ccc(Cl)cc3)C2)cc1 (stereo unspecified)	0%	?	-7%	nt	0	9%
CN(CC(=O)Nc1ccc(F)c(F)c1F)C(=O)CCN1C(=O)C2CC=CCC2C1=O (stereo unspecified)	-1%	nt	9%	nt	nt	nt
CCOc1ccc(CNC(=O)Cn2nc(C)c3nn(-c4ccc(Cl)cc4)c(C)c3c2=O)cc1	2%	nt	11%	-1%	nt	-21%
COc1cc(CCNC2=CC(=O)c3ncccc3C2=O)ccc1O	-3%	13µM*	13%	nt	20	16µM*
SMILES	Nrf2 ARE act	Nrf2 inh	mIDH1 inhibitor	Apoferritin bind	Giardia kill	A549 viability
CCC(=O)C1=C(c2ccccc2)N(C(=O)CC)n2c(nnc2-c2ccccc2)S1	2%	nt	-8%	-1%	nt	2%
Cc1cc(NC(=O)c2c(F)cccc2Cl)n(-c2nc3ccccc3[nH]2)n1	-1%	15µM*	10%	-19%	-8	-18%
OCc1nc2ccccc2n1Cc1ccc(Cl)cc1	2%	-20%	7%	-1%	-19	4%
O=C(CSc1nc(-c2ccc(F)cc2)[nH]c1-c1ccc(F)cc1)Nc1ccc2c(c1)OCO2	4%	16µM*	18%	1%	nt	?
CC(C)(C)OC(=O)COc1cc(OCC(=O)OC(C)(C)C)c2c(=O)cc(-c3ccccc3)oc2c1	-2%	23µM*	8%	?	-6	16µM*
Cc1nc(-c2ccc(S(=O)(=O)Nc3ccc(C)c(C)c3)s2)cs1	nt	-14%	nt	nt	nt	5%
N#C/C(=C(/O)c1ccc([N+](=O)[O-])o1)c1nc2ccccc2[nH]1	?	25%	19%	3%	-92*	?
CS(=O)(=O)N1CCc2cc(C(=O)Nc3ccc(Cl)c(C(F)(F)F)c3)ccc21	-1%	21µM*	-18%	-12%	nt	-27%
C[n+]1ccc(/C=C/c2cccs2)cc1	2%	2.3µM*	-3%	-6%	19	8.2µM*
O=C(Cc1cccs1)N1CCN(c2nc(-c3ccc(Cl)cc3)cs2)CC1	4%	18µM*	3%	40%	9	-29%
C=CCOc1c(Br)cc(CNc2ccc(NC(=O)C(C)C)c(OC)c2)cc1OC	0%	9.2µM*	1%	?	-1	-22%
N#C/C(=C\c1ccc([N+](=O)[O-])cc1)c1nc(C2CC2)cs1	3%	6%	1%	-9%	6	1%
Cc1cc(/C=C2\Sc3ccccc3N2C)cc(C)[n+]1CC1CCCO1 (stereo unspecified)	12%	1.2µM*	8%	?	-10	4.1µM*
COC(=O)c1c(NC(=O)/C=C/C(=O)O)sc(C)c1-c1ccc(C)c(C)c1	18µM*	-6%	?	-10%	-17	-2%
O=C1C(Nc2ccccc2)=C/C(=N/S(=O)(=O)c2cccs2)c2ccccc21	-2%	8.2µM*	17%	-4%	-8	15µM*
COc1ccc(C2Nc3ccccc3C(=O)N2Cc2ccccc2)cc1COc1ccc(Cl)cc1 (stereo unspecified)	nt	-15%	nt	nt	nt	-1%
COc1ccc(CCNS(=O)(=O)c2cc3c4c(c2)C(C)C(=O)N4CCC3)cc1OC (stereo unspecified)	-1%	?	-5%	-8%	1	?
COc1cc(CN(C(=O)c2ccccc2F)C2CCS(=O)(=O)C2)cc(OC)c1OC (stereo unspecified)	-1%	12%	0%	-1%	nt	-7%
O=C(Cc1cccs1)N/N=C/C=C/c1ccco1	13µM*	13%	5%	-11%	-1	12%
